Assay outcomes as filed in PubChem BioAssay.
HSF1 activator – increases HSF-1 driven luciferase reporter signal; NIH3T3-HGL HSF-1 luciferase reporter, MG132, 8 h; 100% = twice DMSO control signal; activation, % at 9 µM; actives 1.7% (n = 300,000);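 active = mean replicate activation of at least 50% with a set share of replicates each reaching 50%; inconclusive = only one of those two conditions met; inactive = mean below 50% and too few replicates reaching it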
MPTP inh – permeability transition pore inhibition; isolated mouse mitochondria, Ca2+ swelling absorbance, 30 min; inhibition, % at 10 µM; actives 1.4% (n = 360,000);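 active = inhibition of 50% or more, scaled per plate between neutral and stimulator controls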
HSF1 inh – HSF1 inhibition; actives 0.77% (n = 300,000); AID 2098; activity change, negative = inhibition, % at 7.5 µM (by protocol); NIH3T3-HGL HSE-luciferase, MG132-induced, luminescence 8 h; hits give low values;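 active = more than half of replicate wells show activity change below -50%, luminescence cut by over half; inconclusive = some wells, but at most half, below -50%; inactive = no replicate well below -50%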;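 note: luciferase reports HSF-1 transcriptional activity via heat shock element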
dFosB activator – activators of mouse delta FosB homodimer; P13346; purified delta FosB, TAMRA-CDK5 oligo fluorescence polarization; percent of positive-control signal above neutral wells; activation, % at 25 µM; actives 0.99% (n = 340,000);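 active = mean activation above about 17%, with every replicate also reaching it, limit read from the data, passing the limit was not always enough; inconclusive = only one of the two conditions met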
Target sequence (P13346 whole entry, looked up): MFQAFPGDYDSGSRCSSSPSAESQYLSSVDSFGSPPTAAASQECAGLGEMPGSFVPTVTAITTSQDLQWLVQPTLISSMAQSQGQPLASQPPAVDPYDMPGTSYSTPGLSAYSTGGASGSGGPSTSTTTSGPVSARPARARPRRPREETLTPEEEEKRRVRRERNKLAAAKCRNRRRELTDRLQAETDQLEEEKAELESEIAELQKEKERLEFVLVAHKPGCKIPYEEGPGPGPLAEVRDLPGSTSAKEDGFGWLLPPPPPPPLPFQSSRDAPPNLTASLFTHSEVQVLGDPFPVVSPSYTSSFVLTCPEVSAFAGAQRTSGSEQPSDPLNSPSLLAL
Platelet DG rel – platelet dense granule release activity | human platelet-rich plasma, SFLLRN dense granule ATP release, luminescence | inhibition, %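 (compounds screened at 7.5 µM in platelet-rich plasma)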 | actives 0.22% (n = 300,000) | AID 1663;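 active = mean replicate score, as percent of positive control, at or above 50; inconclusive = mean below 50 but at least one replicate at or above 50; inactive = mean and every replicate below 50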
HSP90 refold inh – HSP90 refolding inhibition in rabbit reticulocyte lysate | luciferase refolding luminescence, 3 h | inhibition, % at 5.6 µM | actives 0.91% (n = 290,000) | AID 1789;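 active = inhibition above the screen-wide mean plus 3 SD, computed separately per campaign, cut at about 16% in these data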;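 note: inhibitors lower the luminescence because luciferase stays unfolded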
Each line names hits and unclear results; the compound was inactive in the other large screens. Compounds with a hit are over-represented: about 4.9% of the library has one in this group of screens.

CN1C2=C(C(=O)CC(C)(C)C2)C(c2cccs2)C2=C1CC(C)(C)CC2=O	none (no result: HSP90 refold inh)
Cc1cccc(/C(N)=N/OC(=O)c2ccc3c(c2)OCO3)c1	Platelet DG rel 64.2
CC1(C)CC(=NNC(=O)c2n[nH]c3c2CCC3)CC(C)(C)N1	none
Cc1ccccc1CNC(=O)c1csc([C@@H]2O[C@H](CO)[C@@H](O)[C@H]2O)n1	none (no result: HSF1 activator, HSF1 inh, dFosB activator, Platelet DG rel, HSP90 refold inh)
O=C(CNC(=O)Cn1cnc2sc3c(c2c1=O)CCCC3)NCc1ccccn1	none
O=C(CS(=O)(=O)c1ccccc1)c1cc2cc(F)ccc2oc1=O	HSF1 activator 325
CC1CCCCC12NC(=O)N(CC(=O)NCc1ccccc1Cl)C2=O (stereo not given)	none (no result: HSF1 activator, HSF1 inh, Platelet DG rel, HSP90 refold inh)
CN(C(=O)/C=C/c1ccc(F)cc1)C1CCCCC1	HSF1 activator 61 (no result: dFosB activator, HSP90 refold inh)
c1ccc(-c2nc(-c3ccncc3)no2)cc1	none
CCOc1ccc(C(C(=O)NC(C)(C)C)N(CCOC)C(=O)CCC(=O)Nc2ccccn2)cc1 (stereo not given)	none
O=S(=O)(Cc1noc(-c2ccccc2Cl)n1)c1ccccn1	HSF1 activator 61.2
CC(C)Cc1nc2sc3c(NCc4ccco4)ncnc3c2c2c1COC(C)(C)C2	none
COc1ccc(/C=C(\C#N)C(=O)Nc2cccc(C)n2)cc1	HSF1 activator 71
Cc1csc(NC(=O)Cc2c(F)cccc2Cl)n1	none
CCCCNC(=O)c1cn(C)c2ccc(S(=O)(=O)N3CC(C)CC(C)C3)cc2c1=O (stereo not given)	none
NC(=O)c1ccsc1NC(=O)C1CCCCC1	HSF1 inh -56.9
CCNc1c([N+](=O)[O-])c(=O)oc2ccccc12	none
Cc1ccc(OCCN2CCN(c3nc(NCc4ccco4)c4ccccc4n3)CC2)cc1	dFosB activator 26.8
O=C(O)c1ccc(N/N=C/c2ccc(-c3ccccc3)cc2)cc1	none
Clc1ccccc1-c1ncc2ccccn12	HSF1 activator 168
O=C(N/N=C/c1cc([N+](=O)[O-])ccc1Cl)c1cc(-c2ccccc2)nc2ccccc12	none
Clc1nccnc1N/N=C/c1ccc(Br)cc1	none
COc1ccccc1OCc1cc(-c2ccccc2)no1	HSF1 activator 53
O=S(=O)(O)Sc1ccccc1	none (no result: HSF1 activator, HSF1 inh, dFosB activator, Platelet DG rel, HSP90 refold inh)
O=C(Nc1cccc2c1CCCC2)c1cc([N+](=O)[O-])ccc1Cl	HSF1 activator 55
Cc1cc2cc(CN(Cc3cccs3)C(=S)NCc3ccco3)c(=O)[nH]c2cc1C	HSF1 activator 63
CC(C)Cn1c(N)c(C(=O)COC(=O)/C=C/c2ccccc2)c(=O)n(C)c1=O	none (no result: HSP90 refold inh)
Cc1cc(=O)oc2c(C(=O)/C=C\c3cccs3)c(O)ccc12	HSF1 activator 61.2
OCCN1CCN(c2ncnc3c2sc2nc(N4CCOCC4)c4c(c23)CCC4)CC1	dFosB activator 20
Cc1cccc(OCC(=O)Nc2ccc(N3CCCC3)cc2)c1C	dFosB activator 47 (no result: HSP90 refold inh)
O=C(Nc1ccc(Oc2cccc(C(F)(F)F)c2)nc1)c1ccccc1	none
O=C(Nc1nc2c(s1)CCCC2)c1ccc(Br)s1	HSF1 activator 59
O=C(NCCc1cccs1)c1ccc(Cl)c(Cl)c1	none
COc1ccc(CNC(=O)C2CCN(S(=O)(=O)c3ccc4c(c3)C(C)(C)C(=O)N4C)CC2)cc1	HSF1 inh -84
O=C(Nc1ccc2oc(-c3ccncc3)nc2c1)c1ccc2c(c1)OCO2	none
CCN(C(=O)c1cccc(S(=O)(=O)N2CCCCC2)c1)C1CCS(=O)(=O)C1 (stereo not given)	HSF1 activator 57 (no result: HSP90 refold inh)
COC(=O)CSc1nnc(C)c(=O)[nH]1	none
COc1ccccc1OCc1ccc(C(=O)N(C)C)o1	none
O=C(NC1CCCCC1)C(c1ccncc1)N(Cc1ccccc1)C(=O)c1ccc(-c2ccccc2)[nH]1 (stereo not given)	HSF1 activator 55
CN1C2CCC1/C(=C\c1ccccc1F)C(=O)/C2=C/c1ccccc1F	HSF1 activator 106
CCN(CC)S(=O)(=O)c1ccc(OC)c(NC(=O)c2ccc([N+](=O)[O-])cc2)c1	none
Cc1cc(/C=N/NC(=O)c2ccncc2)c(C)n1-c1ccccc1	none
Cc1cc(C)n(Cc2cc(C(=O)O)c3ccccc3n2)n1	none
COc1cccc(N(C(=O)CCl)C(C(=O)NCCc2ccccc2)c2cccs2)c1 (stereo not given)	HSF1 inh -92
